The values that follow come from PubChem BioAssay (NCI).

Experiment [1] in a line: NCI Yeast Anticancer Drug Screen. Data for the rad50 strain (AID 155).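 Further: 0% = growth of vehicle-only cultures of the same strain.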 As to conditions: S. cerevisiae rad50 strain growth inhibition, hits give high values. Put shortly:
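Yeast carrying a defined DNA repair defect were exposed to test compounds, and growth was compared with vehicle-treated controls to give percent inhibition.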

Experiment [2] is described as follows: NCI Yeast Anticancer Drug Screen. Data for the mec2-1 strain (AID 157). To be noted: S. cerevisiae mec2-1 strain, hits give high values. Put shortly: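 Growth inhibition is read against vehicle-treated controls after compound exposure of the mec2-1 yeast strain, which is defective in DNA damage repair or cell cycle control.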
Experiment [3] can be described thus: NCI Yeast Anticancer Drug Screen. Data for the sgs1 mgt1 strain (AID 161).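 Further: 0% = growth of cultures given vehicle only.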 As to conditions: S. cerevisiae sgs1 mgt1 strain, hits give high values. Put shortly: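 Yeast cells carrying a defined DNA-repair defect were exposed to test compounds. Growth inhibition was measured relative to vehicle-treated controls.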
A short description of experiment [4]: NCI Yeast Anticancer Drug Screen. Data for the cln2 rad14 strain (AID 165).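 Further: 0% = growth equal to vehicle treated cultures.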 To be noted: S. cerevisiae cln2 rad14 strain, hits give high values. Put shortly:
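Growth inhibition, relative to vehicle-treated controls, is the read-out. The test organism is a yeast strain with defined genetic alterations, cln2 rad14.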

Experiment [5] in a line: NCI Yeast Anticancer Drug Screen. Data for the bub3 strain (AID 167). As to conditions: S. cerevisiae bub3 mutant strain, hits give high values. Put shortly:
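Compounds were applied to a genetically altered yeast strain carrying a cell-cycle control defect. Growth inhibition was scored against vehicle-treated controls.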

A short description of experiment [6]: NCI Yeast Anticancer Drug Screen. Data for the mlh1 rad18 strain (AID 175). As to conditions: S. cerevisiae mlh1 rad18 strain growth inhibition, hits give high values. Put shortly: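 Cells of a genetically altered yeast strain, deficient in DNA damage repair, were treated with compound. Their growth was then compared with that of vehicle-treated cultures to give inhibition.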

[7] abbreviates: at 5.0 µM (retest, dose inferred, filed as 0.5).
[8] abbreviates: at 50.0 µM (retest, dose inferred, filed as 5.0).

Structures are written as SMILES. About 79,000 compounds went through this panel and 15% of them were active in at least one assay; those are over-represented in the sample as a whole. Values without a mark were called inactive. Active and inactive are the calls of the source. No stated cut-off is given here; in the data, active means growth inhibition above about 70%; inactive means the rest. *1 amine or outer side, *2 acyl side, *3 side chain or, on linkers, in order; H or OH if unused. Where a SMILES comes first, the peptide text is derived from it. Bridges are numbered along the chain shown (N, C = ends). Roman numbers before positions name the chains, in order. [ ]: non-standard residue; d: D form. Actinocin(1to9) = Cc1c2oc3c(C)ccc(C(=O)[*:2])c3nc-2c(C(=O)[*:1])c(N)c1=O; NMeV = CN[CH](C(=O)O)C(C)C; Sar = CNCC(=O)O

With `NC(CS/C(Cl)=C/Cl)C(=O)O` (configuration not stated), the growth inhibition in experiment [1] (setting [7]) was 48%; in experiment [1] (setting [8]) it was 92% (active); in experiment [1] (at 50.0 µM) it was 92.3% (active); in experiment [2] (setting [7]), 47%; in experiment [2] (setting [8]), 96% (active); in experiment [2] (at 50.0 µM) it was 93.8% (active). In addition, the growth inhibition in experiment [3] (setting [7]) was 34%; in experiment [3] (setting [8]), 94% (active); in experiment [3] (at 50.0 µM), 93.5% (active); in experiment [4] (setting [7]), 41%; in experiment [4] (setting [8]), 96% (active); in experiment [4] (at 50.0 µM), 92.3% (active). Further, the growth inhibition is 19% in experiment [5] (setting [7]); 94% (active) in experiment [5] (setting [8]); 89.4% (active) in experiment [5] (at 50.0 µM); 89% (active) in experiment [6] (setting [7]); 97% (active) in experiment [6] (setting [8]); 97.5% (active) in experiment [6] (at 50.0 µM).
Take `COc1ccc(Nc2nc3ccc(C(F)(F)F)cc3nc2C(=O)O)cc1`: the growth inhibition was 10% in experiment [1] (setting [7]); 51% in experiment [1] (setting [8]); 30.6% in experiment [1] (at 50.0 µM); 13% in experiment [2] (setting [7]); 46% in experiment [2] (setting [8]); 42.9% in experiment [2] (at 50.0 µM). Also, the growth inhibition in experiment [3] (setting [7]) was 21%; in experiment [3] (setting [8]) it was 22%; in experiment [3] (at 50.0 µM), 40.6%; in experiment [4] (setting [7]) it was 31%; in experiment [4] (setting [8]) it was 37%; in experiment [4] (at 50.0 µM), 68.3%. Further, the growth inhibition in experiment [5] (setting [7]) is 7%; in experiment [5] (setting [8]), 12%; in experiment [5] (at 50.0 µM), 60.5%; in experiment [6] (setting [7]) it was 9%; in experiment [6] (setting [8]) it was 48%; in experiment [6] (at 50.0 µM), 54.5%.
`CCCOS(=O)(=O)c1ccccc1`: the growth inhibition in experiment [1] (setting [7]) was 14%; in experiment [1] (setting [8]), 1%; in experiment [1] (at 50.0 µM), 0.7%; in experiment [2] (setting [7]) it was 19%; in experiment [2] (setting [8]), 38%; in experiment [2] (at 50.0 µM) it was 12.3%. The growth inhibition in experiment [3] (setting [7]) was -7%; in experiment [3] (setting [8]) it was 4%; in experiment [3] (at 50.0 µM), 10.1%; in experiment [4] (setting [7]) it was 38%; in experiment [4] (setting [8]), 35%; in experiment [4] (at 50.0 µM), -2.2%. Further, the growth inhibition in experiment [5] (setting [7]) is 23%; in experiment [5] (setting [8]), 42%; in experiment [5] (at 50.0 µM), -1.4%; in experiment [6] (setting [7]) it was 11%; in experiment [6] (setting [8]) it was 32%; in experiment [6] (at 50.0 µM) it was 14.3%.
Regarding `CCC(C)C1NC(=O)C(NC(=O)c2c3nc4c(C(=O)NC5C(=O)NC(C(C)CC)C(=O)N6CCCC6C(=O)N(C)CC(=O)N(C)C(C(C)C)C(=O)OC5C)ccc(C)c4oc-3c(C)c(=O)c2N)C(C)OC(=O)C(C(C)C)N(C)C(=O)CN(C)C(=O)C2CCCN2C1=O` (configuration not stated) (I: TIP[Sar][NMeV] / II: TIP[Sar][NMeV]; ester I:1-I:C, II:1-II:C; linker I:N-II:N via Actinocin(1to9); configuration not given here), the growth inhibition was 66% in experiment [1] (setting [7]); 98% (active) in experiment [1] (setting [8]); 91% (active) in experiment [1] (at 50.0 µM); 33% in experiment [2] (setting [7]); 99% (active) in experiment [2] (setting [8]); 93.7% (active) in experiment [2] (at 50.0 µM). The growth inhibition in experiment [3] (setting [7]) is 32%; in experiment [3] (setting [8]), 98% (active); in experiment [3] (at 50.0 µM) it was 92.5% (active); in experiment [4] (setting [7]) it was 38%; in experiment [4] (setting [8]), 97% (active); in experiment [4] (at 50.0 µM) it was 90.7% (active). For the same molecule, the growth inhibition in experiment [5] (setting [7]) was 43%; in experiment [5] (setting [8]), 99% (active); in experiment [5] (at 50.0 µM) it was 92.6% (active); in experiment [6] (setting [7]) it was 67%; in experiment [6] (setting [8]), 98% (active); in experiment [6] (at 50.0 µM), 88.3% (active).
`CC(C)=CCCC(C)C1=C(O)C(=O)C(C)=CC1=O` (configuration not stated): the growth inhibition is 25% in experiment [1] (setting [7]); 97% (active) in experiment [1] (setting [8]); 88.8% (active) in experiment [1] (at 50.0 µM); 19% in experiment [2] (setting [7]); 98% (active) in experiment [2] (setting [8]); 93.3% (active) in experiment [2] (at 50.0 µM). The growth inhibition in experiment [3] (setting [7]) is 15%; in experiment [3] (setting [8]), 99% (active); in experiment [3] (at 50.0 µM), 90.8% (active); in experiment [4] (setting [7]), 24%; in experiment [4] (setting [8]), 86% (active); in experiment [4] (at 50.0 µM), 70%. The growth inhibition in experiment [5] (setting [7]) was 19%; in experiment [5] (setting [8]), 99% (active); in experiment [5] (at 50.0 µM), 90.6% (active); in experiment [6] (setting [7]), 25%; in experiment [6] (setting [8]) it was 98% (active); in experiment [6] (at 50.0 µM), 87% (active).
As for `NC(=Nc1nc(-c2ccccn2)cc2ccccc12)c1ccccn1`, the growth inhibition in experiment [1] (setting [7]) was 54%; in experiment [1] (setting [8]), 70% (active); in experiment [1] (at 50.0 µM), 77.2% (active); in experiment [2] (setting [7]) it was 54%; in experiment [2] (setting [8]), 66%; in experiment [2] (at 50.0 µM) it was 67.7%. The growth inhibition in experiment [3] (setting [7]) is 64%; in experiment [3] (setting [8]), 72% (active); in experiment [3] (at 50.0 µM), 69.2%; in experiment [4] (setting [7]), 60%; in experiment [4] (setting [8]) it was 71% (active); in experiment [4] (at 50.0 µM), 68.6%. In addition, the growth inhibition was 73% (active) in experiment [5] (setting [7]); 77% (active) in experiment [5] (setting [8]); 71.3% (active) in experiment [5] (at 50.0 µM); 61% in experiment [6] (setting [7]); 69% in experiment [6] (setting [8]); 72.2% (active) in experiment [6] (at 50.0 µM).
Turning to `CCOc1ccc(C(CN2CCOCC2)C(C)=O)cc1OC` (configuration not stated), the growth inhibition in experiment [1] (setting [7]) was -3%; in experiment [1] (setting [8]), 30%; in experiment [1] (at 50.0 µM), 72.5% (active); in experiment [2] (setting [7]) it was -27%; in experiment [2] (setting [8]), 68%; in experiment [2] (at 50.0 µM), 77.7% (active). Also, the growth inhibition was -4% in experiment [3] (setting [7]); 30% in experiment [3] (setting [8]); 74.7% (active) in experiment [3] (at 50.0 µM); 0% in experiment [4] (setting [7]); 28% in experiment [4] (setting [8]); 45.4% in experiment [4] (at 50.0 µM). Also, the growth inhibition in experiment [5] (setting [7]) was -8%; in experiment [5] (setting [8]), 81% (active); in experiment [5] (at 50.0 µM), 78.7% (active); in experiment [6] (setting [7]), -18%; in experiment [6] (setting [8]) it was 86% (active); in experiment [6] (at 50.0 µM) it was 63.8%.
For the molecule `O=C1C(=O)c2cccnc2-c2ncccc21`, the growth inhibition in experiment [1] (setting [7]) was 93% (active); in experiment [1] (setting [8]), 98% (active); in experiment [1] (at 50.0 µM), 90.8% (active); in experiment [2] (setting [7]) it was 95% (active); in experiment [2] (setting [8]), 98% (active); in experiment [2] (at 50.0 µM), 93.6% (active). Further, the growth inhibition is 95% (active) in experiment [3] (setting [7]); 99% (active) in experiment [3] (setting [8]); 93.2% (active) in experiment [3] (at 50.0 µM); 73% (active) in experiment [4] (setting [7]); 96% (active) in experiment [4] (setting [8]); 91% (active) in experiment [4] (at 50.0 µM). For the same molecule, the growth inhibition in experiment [5] (setting [7]) is 96% (active); in experiment [5] (setting [8]), 98% (active); in experiment [5] (at 50.0 µM) it was 92.2% (active); in experiment [6] (setting [7]) it was 94% (active); in experiment [6] (setting [8]) it was 98% (active); in experiment [6] (at 50.0 µM), 91.5% (active).
`N#CC(I)CS(=O)(=O)c1ccccc1` (configuration not stated): the growth inhibition was 99% (active) in experiment [1] (setting [7]); 99% (active) in experiment [1] (setting [8]); 54.7% in experiment [1] (at 50.0 µM); 100% (active) in experiment [2] (setting [7]); 99% (active) in experiment [2] (setting [8]); 98.7% (active) in experiment [2] (at 50.0 µM). The growth inhibition is 99% (active) in experiment [3] (setting [7]); 99% (active) in experiment [3] (setting [8]); 99.3% (active) in experiment [3] (at 50.0 µM); 99% (active) in experiment [4] (setting [7]); 99% (active) in experiment [4] (setting [8]); 55% in experiment [4] (at 50.0 µM). The growth inhibition in experiment [5] (setting [7]) is 99% (active); in experiment [5] (setting [8]) it was 99% (active); in experiment [5] (at 50.0 µM), 45.4%; in experiment [6] (setting [7]) it was 99% (active); in experiment [6] (setting [8]), 98% (active); in experiment [6] (at 50.0 µM), 42.7%.
